According to PubChem BioAssay (NCI):
The panel holds about 83,000 compounds, 20% with a hit somewhere; the sample as a whole holds those more often.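 Each cell line was grown in a 96-well plate and treated with one concentration of compound for 48 hours. Values below 10 were considered active.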 Values without a mark were called inactive. Calls of active or inactive are those of the source.

What was measured:
Assay in all cases: NCI-60 one-dose screen, 48 h (100 = growth as untreated, 0 = no growth, -100 = all killed)
Conditions in all cases: 10 µM unless noted
SK-MEL-2 melanoma = tested on: SK-MEL-2 melanoma
EKVX NSCLC = tested on: EKVX NSCLC
SN12C renal = tested on: SN12C renal
UO-31 renal = tested on: UO-31 renal
TK-10 renal = tested on: TK-10 renal
ACHN renal = tested on: ACHN renal
CAKI-1 renal = tested on: CAKI-1 renal
A498 renal = tested on: A498 renal
CCRF-CEM leukemia = tested on: CCRF-CEM leukemia
MOLT-4 leukemia = tested on: MOLT-4 leukemia

SMILES	growth (SK-MEL-2 melanoma)	growth (EKVX NSCLC)	growth (SN12C renal)	growth (UO-31 renal)	growth (TK-10 renal)	growth (ACHN renal)	growth (CAKI-1 renal)	growth (A498 renal)	growth (CCRF-CEM leukemia)	growth (MOLT-4 leukemia)
N#Cc1c(NC(=O)N2CCOCC2)n(-c2ccc(OC(F)(F)F)cc2)c2cc(F)ccc12	94%	90.1%	93.5%	104%	113%	93.2%	88.9%	177%	85.5%	68.7%
COc1sc(/C=N/NC(=O)c2[nH]c3ccc(Br)cc3c2-c2ccccc2)cc1Br	15.4%	13.5%	5.93% (active)	31.1%	64.6%	7.58% (active)	15.2%	134%	6.23% (active)	-2.1% (active)
O=C1Nc2cc(-c3ccc(NS(=O)(=O)c4ccc(-c5ccccc5)cc4)cc3)ccc2/C1=C/c1ccc[nH]1	83.1%	10.9%	16.3%	68.5%	49%	47.4%	40.7%	75.6%	32.2%	27.6%
O=C(Cc1c(-c2cccc([N+](=O)[O-])c2)n(-c2ncnc3c2c(-c2ccccc2)c(-c2ccccc2)n3Cc2ccccc2)[nH]c1=O)c1ccc(Cl)c(Cl)c1	1.5% (active)	11.1%	38.5%	39.8%	59%	40.4%	21.1%	70.3%	51.3%	41.9%
COc1cc(/C=N/NC(=O)c2ccc(OCc3nc4ccc(Cl)cc4[nH]3)cc2)cc(OC)c1OC	74.5%	33.3%	48.7%	45.5%	74.9%	39.1%	40.5%	121%	3.83% (active)	12.1%
O=C(NN1C(=O)/C(=C/C=C/c2ccc([N+](=O)[O-])o2)SC1=S)c1ccncc1	-79.3% (active)	-92% (active)	-99.9% (active)	-97.2% (active)	-91% (active)	-100% (active)	-100% (active)	18.9%	-43.9% (active)	-38.8% (active)
O=c1[nH]c2ccccc2cc1COc1ccc(Nc2nccc(-c3ccc(Cl)cc3)n2)cc1	99.6%	104%	100%	98.7%	111%	84.9%	87.5%	118%	103%	102%
Cc1ccc(Cl)cc1NC(=O)Nc1nc2ccc([N+](=O)[O-])cc2s1	-47.1% (active)	-0.784% (active)	-25.7% (active)	-16.3% (active)	2.13% (active)	-19.8% (active)	-26% (active)	-21.7% (active)	3.14% (active)	6.23% (active)
COc1cc(CNC(=O)C[C@H](C)CCC=C(C)C)ccc1OCc1cn(-c2ccccc2Cl)nn1	53.3%	54%	69.6%	30.3%	93.1%	67.6%	46.3%	107%	40.1%	16.3%
Cc1nn(-c2ccccc2)c2nc(C)n(C(=O)N/N=C/c3cccc([N+](=O)[O-])c3)c(=O)c12	92.9%	49.3%	94.4%	81.4%	138%	91%	90.8%	136%	71.2%	79.2%
COc1ccc(-c2cc(-c3ccccc3)c(C#N)c(=O)[nH]2)cc1S(N)(=O)=O	104%	95.9%	124%	89.8%	96.8%	103%	96.4%	91.2%	113%	136%
c1n[nH]cc1-c1nc2ccc3[nH]ncc3c2c2c1CC1(CCOCC1)CC2	24.5%	55.3%	28.8%	55.4%	29.2%	22.1%	4.86% (active)	-3.86% (active)	19.3%	22.2%
O=C1/C(=C/c2cccc3c2OCO3)Cc2c(F)cc(Br)cc21	111%	94.4%	111%	90%	115%	108%	94.6%	152%	103%	106%
N#CC1=C(c2ccco2)Nc2c(c(-c3ccccc3)nn2-c2ccccc2)C12C(=O)Nc1ccc(Cl)cc12 (stereo not given)	80.2%	24.2%	-44.4% (active)	43.1%	-15.4% (active)	8.94% (active)	33%	135%	25%	34.8%
COc1ccc2c(c1)C(Sc1ccc(Br)cc1)c1c(nc(N)c(C#N)c1N)O2 (stereo not given)	94.3%	67%	77.1%	43.7%	108%	79.7%	80.3%	103%	9.55% (active)	55%
COC(=O)c1ccc(-c2c(-c3ccccc3)c(F)c3oc(C(=O)OC)c(N)c3c2-c2ccccc2)cc1	99.6%	90.4%	98.1%	88.6%	114%	102%	81.1%	99%	95%	66.5%
Nc1cc2ccccc2c(=O)n1NC(=O)c1ccccc1	105%	87.6%	100%	58.3%	127%	93.4%	83.8%	145%	98.9%	93.9%
Nc1cc(-c2c[nH]c3ccc(Br)cc23)nc2cc(-c3c[nH]c4ccccc34)nn12	-66.8% (active)	-67.5% (active)	-66.3% (active)	-54% (active)	-57.3% (active)	-35.5% (active)	-48.6% (active)	-77.3% (active)	-13.8% (active)	3.76% (active)
CCN(C(=O)CN1C(=O)/C(=C/c2ccco2)SC1=S)C1CCS(=O)(=O)C1 (stereo not given)	99.2%	98%	106%	83.6%	121%	114%	91.4%	105%	105%	103%
COc1ccc(SC2c3cc(OC)ccc3Oc3nc(N)c(C#N)c(N)c32)cc1 (stereo not given)	94.5%	76.3%	73.7%	39.7%	110%	76.3%	79.1%	107%	4.16% (active)	55.4%
COc1sc(/C=N/NC(=O)c2[nH]c3ccc(Br)cc3c2-c2ccccc2)cc1Cl	-9.93% (active)	-12.3% (active)	-26.6% (active)	-5.09% (active)	9.67% (active)	-67.9% (active)	-46.4% (active)	9.37% (active)	9.12% (active)	-3.08% (active)
N#CC1=C(c2cccs2)Nc2c(c(-c3ccccc3)nn2-c2ccccc2)C12C(=O)Nc1ccccc12 (stereo not given)	90.1%	14.8%	55.3%	18.2%	18.1%	-26.9% (active)	63.4%	-14.9% (active)	6.02% (active)	15%
COc1ccc(N=Nc2c(N)nn3c(N)c(C#N)c(-c4ccc(C)cc4)nc23)cc1	91%	36.3%	57.7%	61.1%	101%	56.8%	17.4%	128%	8.68% (active)	5.8% (active)
Oc1cncc(-c2ccc3ncnc(N4CCc5cc(F)c(Cl)cc54)c3c2)c1	66.4%	59.2%	44.2%	35.7%	78.8%	46%	41.5%	-1.41% (active)	76.2%	57.6%
CC[C@]12C=CCN3CC[C@]4(C(=C(C(=O)OC)C1)Nc1cc(OC)c([C@@H]5[C@H]6O[C@H]6[C@@]6(CC)CC(C(=O)OC)=C7Nc8cc(OC)ccc8[C@@]78CCN5[C@@H]68)cc14)[C@@H]32	83.1%	51.7%	50%	69.5%	72.5%	44%	43.4%	141%	30.8%	18.4%
CC(=O)Nc1ccc(S(=O)(=O)Nc2ccc(-c3ccc4c(c3)NC(=O)/C4=C\c3ccc[nH]3)cc2)cc1	93.8%	55.6%	100%	73.1%	69.3%	75.5%	76.7%	139%	80.2%	71.6%
